# System: T1, MLCK
# T1 construct: gene MYLK3
# Conditions: concentration: 1 μM,replicates: in singlicate; n = 1
# 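Further: KINOMEscan kinase panel screen.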
row,SMILES,%Inh [%]
1,CCN(CC)CCOc1ccc(Nc2ncc3cc(-c4c(Cl)cccc4Cl)c(=O)n(C)c3n2)cc1 [SB-601273],98.4
2,C[C@@H](Oc1cc(-c2cnn(C3CCNCC3)c2)cnc1N)c1c(Cl)ccc(F)c1Cl,0
3,C[C@@H]1CCN(C(=O)CC#N)C[C@@H]1N(C)c1ncnc2[nH]ccc12,0
4,Cl.Cl.NC[C@H](CC1CCCCC1)NC(=O)c1cc(Br)c(-c2ccnc3[nH]ccc23)s1 [GSK1581427],39
5,C=CC(=O)Nc1cc2c(Nc3ccc(F)c(Cl)c3)ncnc2cc1OCCCN1CCOCC1 [GW781483],0
6,COc1ccc(C[C@@H](CN)NC(=O)c2cc(Br)c(-c3ccnc4[nH]ccc34)s2)cc1.Cl.Cl [GSK1389063],95.4
7,Cc1cc(C(=O)Nc2ccc(Oc3ccc4nc(NC(=O)C5CC5)cn4n3)cc2)nn1-c1ccccc1,0
8,CCN(CC)CCCCNc1ncc2cc(-c3c(Cl)cccc3Cl)c(NC(=O)NC(C)(C)C)nc2n1,11
9,CN(C)CC(O)COc1ccc(Nc2nccc(-c3cnn4nc(N5CCOCC5)ccc34)n2)cc1 (centres unmarked) [GW767488],0
10,Cc1ccc(-n2nc(C(C)(C)C)cc2NC(=O)Nc2ccc(OCCN3CCOCC3)c3ccccc23)cc1 [GW839464],0
11,CC(C)N1C(=O)Cc2cc(Nc3ncc(C(F)(F)F)c(NCc4cccc(S(C)(=O)=O)c4)n3)ccc21,6
12,C[C@H]1Oc2cc(cnc2N)-c2c(nn(C)c2C#N)CN(C)C(=O)c2ccc(F)cc21,0
13,CN(C)CCOc1ccc(-c2cc(-c3c[nH]nc3-c3ccccn3)ccn2)cc1 [GW835314],0
14,Cl.Cl.NC[C@H](Cc1ccc(C(F)(F)F)cc1)NC(=O)c1cc(Br)c(-c2ccnc3[nH]ccc23)s1 [GSK1487252],63
15,CCn1c(-c2nonc2N)nc2c(C#CC(C)(C)O)nc(OCCN)cc21.Cl.Cl [GSK902056],0
16,Cl.Cl.Nc1nc(-c2ccc3c(N)n[nH]c3c2)cc(N2CCCC(NC(=O)c3ccccc3)C2)n1 (centres unmarked) [GSK2286775],0
17,Nc1nc(Nc2ccccc2)cc(-c2ccc3c(N)n[nH]c3c2)n1 [GSK2225749],18
18,O=C(NCCNc1ccnc(NCc2ccc(F)cc2)n1)c1cc2ccccc2s1 [GSK1379944],0
19,CC(C)Nc1cc(-c2ccc3c(N)n[nH]c3c2)nc(N)n1 [GSK2221681],51
20,Cl.Oc1cc(-c2nc(-c3ccccc3)[nH]c2-c2ccncc2)ccc1Cl [SB-386023],0
21,Cc1n[nH]c2ccc(-c3cc(OC[C@@H](N)Cc4ccccc4)cnc3-c3ccoc3)cc12.O=C(O)C(F)(F)F.O=C(O)C(F)(F)F [GSK507358],90
22,Cc1ccc2c(-c3ccncc3)c(-c3ccc(F)cc3)nn2c1.Cl [GW461484],0
23,Cc1occc1-c1nc(N)c(OC[C@@H](N)Cc2c[nH]c3ccccc23)cc1-c1cc2c(C)n[nH]c2cn1 [GSK1660450],2
24,NC(=O)c1cc(-c2ccccc2)cc2c(C3CCNCC3)c[nH]c12 [GSK301362],0
25,Cc1cc2cn[nH]c2cc1-c1cccc2c(N)c(C(N)=O)nnc12,0
26,O=C(NCCCN1CCOC1=O)c1cnc(NCc2cc(Cl)ccc2Cl)nc1NC1CCCC1,0
